Rows were chosen to be rich in hits. Some 11% of all compounds tested hit in one or more screens of this group.
Luciferase inh: blocks purified firefly luciferase enzyme activity; P08659; purified P. pyralis luciferase, luminescence, biochemical; Potency, µM (titrated, usually from 115 µM), actives largely listed as inhibitors; actives 2.5% (n = 76,000); AID 1347043; note: nearly all actives have a fitted effect of over 65% in size
Target sequence (P08659 whole entry, looked up): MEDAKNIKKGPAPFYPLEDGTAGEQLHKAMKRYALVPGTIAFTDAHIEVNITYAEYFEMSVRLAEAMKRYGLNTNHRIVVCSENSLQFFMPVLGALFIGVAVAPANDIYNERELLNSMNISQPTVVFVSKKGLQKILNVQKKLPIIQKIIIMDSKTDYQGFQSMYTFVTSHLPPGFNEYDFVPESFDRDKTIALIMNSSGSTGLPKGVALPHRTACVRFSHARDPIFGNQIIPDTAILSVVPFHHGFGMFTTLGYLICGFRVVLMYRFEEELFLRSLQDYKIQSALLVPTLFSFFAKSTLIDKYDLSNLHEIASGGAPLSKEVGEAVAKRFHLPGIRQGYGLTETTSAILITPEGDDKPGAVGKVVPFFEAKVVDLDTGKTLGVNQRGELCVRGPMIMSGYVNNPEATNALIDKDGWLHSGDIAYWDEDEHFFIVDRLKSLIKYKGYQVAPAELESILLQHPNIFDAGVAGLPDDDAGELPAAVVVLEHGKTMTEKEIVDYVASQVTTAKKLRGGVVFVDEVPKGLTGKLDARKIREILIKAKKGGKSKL
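Luminescence read by CCD imaging after purified firefly luciferase (10nM final) was added to substrate buffer holding 10uM D-luciferin and 10uM ATP, pH 7.5, pre-dosed with compound.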
HEK293 tox: cytotoxic compounds in HEK 293 cells | HEK 293 viability, ATP luminescence (CellTiter-Glo), 48-72 h | Potency, µM (doses to about 115 µM), for inactives: at the highest dose activity change, negative = cytotoxicity, usual class: inhibitors | actives 6.6% (n = 94,000) | AID 1345083; note: nearly all actives have a fitted effect of over 60% in size
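Cells seeded first (HEK 293, 250 cells/well), then compound added by pintool. Incubation ran 48 or 72 hr at 37 degree Celsius. CellTiter-Glo was added and luminescence imaged after 10 min at room temperature.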
NPR1 antag: human Npr1 receptor antagonism | HEK293 hNpr1 GloSensor cGMP, ANP-stimulated luminescence | Potency, µM (titrated, usually from 46.3 µM), for the others: at the top dose activity change, negative = inhibition, actives largely listed as inhibitors | actives 1.6% (n = 76,000) | P16066; calls by dose curve; note: nearly all actives have a fitted effect of over 60% in size
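HEK293 cells stably expressing human Npr1 and cGMP GloSensor pGS-40F, loaded 2 h with 2% GloSensor reagent, given compound 30 min at room temperature. Luminescence read before and 20 min after 0.1 nM hNppA.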
NIH3T3 tox: cytotoxic compounds in NIH 3T3 cells; NIH 3T3 viability, CellTiter-Glo ATP luminescence, 48-72 h; Potency, µM (highest dose often 96.7 µM), without a hit: at the highest dose activity change, negative = cytotoxicity, most hits filed as inhibitors; actives 4.3% (n = 94,000); AID 1345082; note: nearly all actives have a fitted effect of over 55% in size
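Cytotoxicity was measured by CellTiter-Glo ATP luminescence after 48 or 72 h compound exposure at 37 °C. Mouse NIH 3T3 fibroblasts were seeded at 400 cells/well and dosed by 23 nL pin transfer.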
An asterisk follows results filed as active; i = inactive; u = inconclusive; x = no result given; [ ] = remark or other dose. Unless noted, calls come from the whole dose curve; as a rule, active = well fitted curve in the direction sought with a large enough effect; inconclusive = small, poorly fitted or top-dose-only effect, or another doubt; inactive = no such curve, though single readings can be large; an effect the other way counts as inactive or inconclusive. % is set by controls: 0 for no effect and ±100 for the full control effect; potency is the fitted concentration of half-maximal effect.

SMILES	Luciferase inh	HEK293 tox	NPR1 antag	NIH3T3 tox
O=C1N(Cc2ccccc2)c2ccccc2C12CCN([S+](=O)([O-])c1ccccc1)C2 (stereo not drawn)	i	-27%	-15%	u
Cc1ccc(-n2c(C3CCN(C(=O)c4ccc(F)c(F)c4)CC3)n[nH]c2=O)cc1	i	12%	2%	10µM*
Cc1nc2c(OCC(=O)c3ccccc3)cccn2c(=O)c1-c1cc(C)n(-c2ccccc2)n1	40µM*	u	-12%	-26%
CC1CCN(C(=O)CN2C(=O)NC(c3ccccc3)C3=C2COC3=O)CC1 (stereo not drawn)	i	1%	6%	i
COc1ccc(-c2ccc(C(=O)NCc3ccc4c(c3)OCO4)cc2)nn1	x	u	x	-16%
CNC(=O)CCn1ncc2cc(OC3CCc4cccc(-c5ccccc5F)c43)ccc21 (stereo not drawn)	i	u	u	50µM*
COc1ccc(C(=O)N2CCN(c3ccc4nnc(C)n4n3)CC2)cc1	x	-8%	x	-28%
COc1cccc(-c2ccc(C(=O)NCCNC(=O)Cc3cccc(Cl)c3)cc2)c1	x	u	x	-24%
CNC(=O)[C@@H](C1CC1)N1CCC[C@H]1C(=O)NCc1ccccc1	i	1%[172 µM]	0%[70.6 µM]	2%[138 µM]
CCOc1ccc(Cl)cc1CN(C)c1cc(C2CC(O)C2)nc(N)n1 (stereo not drawn)	i	40µM*	u	32µM*
COc1ccc(-c2cc(N3CCCN(C(=O)c4ccc(Cl)cc4)CC3)n[nH]2)cc1	i	u	0%	-17%
CCN1c2cc(C(=O)Nc3cccc(SC)c3)ccc2C(=O)N2CCCCC21 (stereo not drawn)	i	22µM*	1%	u
COc1cccc(-c2cc3c(=O)n(CCNC(=O)c4ccccc4F)ccn3n2)c1	u	u	-8%	-28%
COc1ccccc1-c1ccc2c(C(=O)NCCSC)nn(C)c2n1	x	i	x	-17%
O=C(C1CC1)N(C1CCOCC1)C1CCN(S(=O)(=O)c2ccccc2)CC1	i	-1%	0%	-15%
O=C(C1CCOCC1)N1CC(Oc2ccc(-c3nc(-c4ccccc4)no3)cc2)C1	u	u	u	-15%
O=C(c1c[nH]c2ccccc12)N1CCN(c2cc(-c3cccs3)[nH]n2)CC1	i	45µM*	-22%	u
Cn1ncc2c(C(=O)NCc3ccc(Cl)cc3)cc(-c3ccc(C(F)(F)F)cc3)nc21	x	u	x	-22%
C#CCNC(=O)c1nc2cccnc2n(C2CCCC2)c1=O	x	u	x	-28%[138 µM]
Cc1ccc(-c2nc(C(=O)NC(C)c3ccccc3)no2)cc1 (stereo not drawn)	u	-7%	-2%	-22%
CCCNC(=O)N1CC(Oc2ccc(-c3nc(-c4ccccc4)no3)cc2)C1	u	-51%	0.4µM*	-41%
COc1ccc(Cn2c(-c3ccc(Cl)cc3)nc(C)c(CCO)c2=O)cc1F	i	45µM*	0%	u
Cc1ccc(Nc2ccnc(N3CCCC(C(=O)NCCc4ccc(F)cc4)C3)n2)cc1 (stereo not drawn)	x	32µM*	x	32µM*
COc1ccc(C(=O)N2CCc3cn(C)c4cccc(c34)C2)c(C)c1	i	22µM*	3%	u
O=C(C1CCCN1C(=O)c1cccc(-c2cccnc2)c1)N1CCN(c2ncccn2)CC1 (stereo not drawn)	x	-14%	x	-18%
SMILES	Luciferase inh	HEK293 tox	NPR1 antag	NIH3T3 tox
Cn1cc(-c2cnc(Nc3ccncc3)c3c2CCO3)cn1	i	u	2%[70.6 µM]	89µM*
COCC(=O)N1CCC(c2nn(-c3ccc(Cl)cc3)c(=O)[nH]2)CC1	i	-12%	11%	-9%
CNC(=O)c1cccc(-c2cnc3[nH]cc(CC(=O)N4CCCC4)c3c2)c1	i	u	-9%[70.6 µM]	u
O=C(CCN1c2ccccc2Sc2ccccc21)N1CCCC(c2nc(C3CCOCC3)no2)C1 (stereo not drawn)	i	40µM*	-25%	u
Cc1cc(CN2CCC(Cc3ccc(F)cc3)CC2)n(C)n1	i	40µM*	u	u
COc1cc(NC(=O)Cn2c(-c3ccccc3)nc(C)c(CCO)c2=O)cc(OC)c1	i	u	u	u

Source: PubChem (National Center for Advancing Translational Sciences (NCATS))
